Bioassay records: PubChem, National Center for Advancing Translational Sciences (NCATS)
An excerpt weighted towards active compounds, which were near 1.3% of everything screened.
TrxR1 substrate = substrates of rat thioredoxin reductase 1; Potency, µM (doses to about 114 µM), for inactives: at the highest dose activity change, negative = substrate turnover; hit rate 0.01% among 390,000; AID 588456; O89049; purified TrxR1 substrate turnover, NADPH consumption readout; note: nearly all actives have a fitted effect of over 50% in size
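Rat TrxR1, dispensed at 90 nM, was prereduced with 400 uM NADPH (final) for 5 min at ~22 deg C, then incubated with compound 15 min before 400 uM selenite. A first-read NADPH fluorescence drop versus no-compound background flagged substrates.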
rTrxR1 inhibitor = rat TrxR1 inhibition; O89049; recombinant rTrxR1, NADPH fluorescence consumption, selenite substrate; Potency, µM (titrated, usually from 114 µM), for inactives: top-dose activity change, negative = inhibition, most hits filed as inhibitors; hit rate 1% among 390,000; note: nearly all actives have a fitted effect of over 65% in size
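Rat TrxR1 (90 nM in the dispensed reagent) was pre-reduced with 400 uM NADPH for 5 min at room temperature, then incubated with compound for 15 min. After 400 uM selenite was added, NADPH fluorescence (Ex 340/Em 450 nm) was followed for 8 min.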
GALK inhibitor = blocks human galactokinase activity. AID 1868. P51570. Potency, µM (series often up to 57.5 µM), without a hit: at the top dose activity change, negative = inhibition, usual class: inhibitors. Purified GALK, Kinase-Glo residual ATP luminescence. hit rate 0.007% among 270,000
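Human GALK (5 nM) with 35 uM ATP and 100 uM galactose in 20 mM HEPES pH 8.0, 5 mM MgCl2, 60 mM NaCl, 1 mM DTT, 0.01% BSA. After 1 h at room temperature, leftover ATP was read by Kinase-Glo Plus luminescence.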
IDH1 R132H inh = blocks human mutant IDH1 R132H enzyme; O75874; hit rate 0.093% among 390,000; AID 602179; IDH1-R132H enzyme, NADPH consumption, diaphorase/resazurin fluorescence; Potency, µM (highest dose often 76.6 µM), without a hit: at the top dose activity change, negative = inhibition, usual class: inhibitors; note: nearly all actives have a fitted effect of over 65% in size
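IDH1-R132H (0.5 ug/mL) preincubated 30 min with compound, then NADPH (0.016 mM) and alpha-KG (2 mM) added; 80 min at RT, pH 7.5. Remaining NADPH coupled via diaphorase/resazurin to fluorescence (540/590 nm); concentration-response curves normalized to no-enzyme control.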
PKM2 act = PKM2 (human) enzyme activation. purified PKM2, Kinase-Glo ATP luminescence, activation; response scale: 0% is enzyme alone, no compound. Potency, µM (top dose mostly 57.5 µM), without a hit: at the highest dose activation, most hits filed as activators. hit rate 0.34% among 260,000. AID 1631; note: nearly all actives have a fitted effect of over 55% in size
Target sequence (P14618 whole entry, looked up): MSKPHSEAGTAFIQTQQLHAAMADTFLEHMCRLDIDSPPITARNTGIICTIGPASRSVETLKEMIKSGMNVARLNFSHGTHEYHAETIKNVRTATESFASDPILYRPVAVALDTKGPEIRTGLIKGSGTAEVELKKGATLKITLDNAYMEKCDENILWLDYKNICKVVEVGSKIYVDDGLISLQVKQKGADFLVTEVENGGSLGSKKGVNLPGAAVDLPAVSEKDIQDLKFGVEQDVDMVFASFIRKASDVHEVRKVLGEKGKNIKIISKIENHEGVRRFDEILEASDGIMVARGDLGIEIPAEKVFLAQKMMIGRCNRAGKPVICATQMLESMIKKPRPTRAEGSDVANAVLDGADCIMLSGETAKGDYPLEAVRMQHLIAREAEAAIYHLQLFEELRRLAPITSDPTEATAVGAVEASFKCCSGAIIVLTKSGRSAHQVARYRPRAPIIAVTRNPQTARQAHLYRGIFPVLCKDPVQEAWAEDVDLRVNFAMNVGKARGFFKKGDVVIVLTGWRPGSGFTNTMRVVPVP
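hPK-M2, >95% pure; 0.1 mM ADP / 0.5 mM PEP final; imidazole pH7.2 buffer w/ 7 mM MgCl2, 50 mM KCl; 1 h RT; Kinase-Glo lum. Intermediate enzyme activity for dual inhibitor/activator qHTS.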
Apoferritin bind = candidate novel general anesthetic via apoferritin binding | apoferritin/1-aminoanthracene competitive binding, fluorescence | Potency, µM (series often up to 77.5 µM), for the others: at the top dose activity change, negative = displacement, actives largely listed as inhibitors | hit rate 0.074% among 350,000; note: nearly all actives have a fitted effect of over 20% in size
Target sequence (P02791 2-175 limits assumed): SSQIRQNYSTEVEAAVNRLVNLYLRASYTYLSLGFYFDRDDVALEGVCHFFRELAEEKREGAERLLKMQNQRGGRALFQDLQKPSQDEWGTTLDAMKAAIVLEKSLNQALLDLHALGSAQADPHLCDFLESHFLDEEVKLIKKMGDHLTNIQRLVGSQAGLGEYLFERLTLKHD
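Concentration-response curves derived by four-parameter Hill fitting of normalized fluorescence, where compounds displaced 1-AMA from 10 uM horse apoferritin following a brief 10 min room-temperature incubation; propofol titration acted as positive control.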
The depositor's hits bear a star; [ ] = another dose, or the depositor's remark. Calls come from the whole dose curve; as a rule, active = well fitted curve in the direction sought with a large enough effect; inconclusive = small, poorly fitted or top-dose-only effect, or another doubt; inactive = no such curve, though single readings can be large; an effect the other way counts as inactive or inconclusive. % is set by controls: 0 for no effect and ±100 for the full control effect; potency is the fitted concentration of half-maximal effect.

For O=C(Nc1ccc(F)cc1)c1ccc(C(=O)N2CCCC(O)C2)cc1 (configuration not stated) the results were TrxR1 substrate 13.7%[57.1 µM], rTrxR1 inhibitor 10µM* and IDH1 R132H inh -6.4%.
For COc1ccc(S(=O)(=O)n2nc(OC(=O)c3ccccc3Br)cc2N)cc1 the results were TrxR1 substrate -8.6%, rTrxR1 inhibitor inconclusive, GALK inhibitor -4.9%, IDH1 R132H inh 0.7%, PKM2 act -24.1% and Apoferritin bind inconclusive.
`COc1ccc(CNC(=O)CCc2c(C)nn(-c3ccc(N4CCOCC4)nn3)c2C)cc1` gave TrxR1 substrate 2.0%[57.1 µM], rTrxR1 inhibitor 4.6%[57.1 µM], IDH1 R132H inh 0.0% and Apoferritin bind 2.4%.
O/N=C(/CBr)c1ccc2ccccc2c1 was read as TrxR1 substrate 11.1%[0.0914 µM] and rTrxR1 inhibitor 25.1µM*.
For Cn1nnnc1SC1CC(=O)N(c2ccccc2)C1=O (configuration not stated) the results were TrxR1 substrate 11.9%[57.1 µM], rTrxR1 inhibitor 17.8µM*, GALK inhibitor 1.3%, IDH1 R132H inh -4.9%, PKM2 act 16.0% and Apoferritin bind -15.1%.
Screening O=C(/C=C/Sc1ccccc1)c1ccccc1 returned TrxR1 substrate 7.7%, rTrxR1 inhibitor 11.2µM*, GALK inhibitor 0.2%, IDH1 R132H inh 3.3%, PKM2 act -4.8% and Apoferritin bind inconclusive.
Screening CC(=O)Nc1ccc(Nc2nc3c(S(=O)(=O)c4cc(C)ccc4C)nnn3c3ccsc23)cc1 returned TrxR1 substrate 5.6%, rTrxR1 inhibitor 17.0%, IDH1 R132H inh -5.6% and Apoferritin bind 85.1%.
`CN(C)CCNC(=O)C(c1ccccc1)c1ccccc1` gave TrxR1 substrate 0.4%, rTrxR1 inhibitor 20.6%, GALK inhibitor -4.5%, IDH1 R132H inh -1.7%, PKM2 act -5.6% and Apoferritin bind -4.4%.
O=C1CN(C(=O)c2ccccc2C(F)(F)F)C(c2ccccc2)c2cc(F)ccc2N1 (configuration not stated) was read as TrxR1 substrate -6.1%, rTrxR1 inhibitor 8.0%, IDH1 R132H inh 2.7% and Apoferritin bind -8.1%.
O=[N+]([O-])c1ccc(S(=O)(=O)CC(CN2CCCCC2)N2CCCCC2)cc1 (configuration not stated) was read as TrxR1 substrate -5.8%, rTrxR1 inhibitor 2.51µM*, GALK inhibitor -0.9%, IDH1 R132H inh 9.1%, PKM2 act 4.2% and Apoferritin bind -10.4%.
`COc1cc(C2c3c(n[nH]c3C)C(=O)N2c2ccc(Br)cc2)ccc1O` (configuration not stated) gave TrxR1 substrate 3.6%, rTrxR1 inhibitor 7.94µM*, GALK inhibitor -2.2%, IDH1 R132H inh -0.5%, PKM2 act -0.9% and Apoferritin bind 2.9%.
`CCCCc1nc(NCCNC(=O)c2ccccc2)c(C#N)c2c1CSC(C)(C)C2` gave TrxR1 substrate 11.4%[57.1 µM], rTrxR1 inhibitor -0.5%[57.1 µM], GALK inhibitor -5.0%, IDH1 R132H inh -0.7%, PKM2 act 3.1% and Apoferritin bind 2.4%.
`FC(F)C(F)(F)C(F)(F)C(F)(F)c1cc(-c2ccccc2)n[nH]1` gave TrxR1 substrate -12.5%, rTrxR1 inhibitor -1.9%, GALK inhibitor -4.7%, IDH1 R132H inh 8.4%, PKM2 act -1.2% and Apoferritin bind 14.1µM*.
Screening CC(C)CC(=O)N1CCN(S(=O)(=O)c2ccccc2)CC1 returned TrxR1 substrate 7.0%, rTrxR1 inhibitor 1.2%, GALK inhibitor -1.9%, IDH1 R132H inh -1.3%, PKM2 act -14.1% and Apoferritin bind -13.6%.
Screening CN(C)c1ccc(C=O)cc1[N+](=O)[O-] returned TrxR1 substrate -16.4% and rTrxR1 inhibitor -12.1%.
For CCOC(=O)c1cccc(NC(=O)CCc2c(C)nn(-c3ccc(N4CCOCC4)nn3)c2C)c1 the results were TrxR1 substrate -7.5%[57.1 µM], rTrxR1 inhibitor -6.0%[57.1 µM], IDH1 R132H inh 15.1% and Apoferritin bind 41.9%.
Screening CCOC(=O)c1c(C)[nH]c(C)c1S(=O)(=O)N1CCN(c2cccc(C(F)(F)F)c2)CC1 returned TrxR1 substrate -8.3%, rTrxR1 inhibitor -7.5%, IDH1 R132H inh 16.8% and Apoferritin bind -14.0%.
CC(/C=C/c1ccco1)=N/NC(=O)Cc1cccs1 was read as TrxR1 substrate -12.9%, rTrxR1 inhibitor 39.8µM*, GALK inhibitor -1.3%, IDH1 R132H inh 3.2%, PKM2 act 0.1% and Apoferritin bind -11.5%.
COc1ccc(NC(=O)c2sc3nc(-c4cccnc4)ccc3c2N)cc1 was read as TrxR1 substrate 1.3%[57.1 µM], rTrxR1 inhibitor 5.0%[57.1 µM], GALK inhibitor -2.4%, IDH1 R132H inh -4.8%, PKM2 act -5.0% and Apoferritin bind -12.4%.
Screening Cc1c(C(=O)NCc2ccccc2)sc2nc3n(c(=O)c12)CCC3 returned TrxR1 substrate -7.1%, rTrxR1 inhibitor -0.1%, IDH1 R132H inh 2.0% and Apoferritin bind inconclusive.
`Cc1cc(C)c(Cn2c3ccccc3c3cnn(CC(=O)N4CCCCCC4)c(=O)c32)c(C)c1` gave TrxR1 substrate 0.4%, rTrxR1 inhibitor -13.6%, IDH1 R132H inh 0.8% and Apoferritin bind -3.9%.
For CC1(C)Cc2c(C#N)c(N3CCN(C(=O)c4ccccc4Cl)CC3)nc(-c3ccco3)c2CS1 the results were TrxR1 substrate 24.4%[57.1 µM], rTrxR1 inhibitor 12.6µM*, GALK inhibitor -2.8%, IDH1 R132H inh -2.2%, PKM2 act inconclusive and Apoferritin bind inconclusive.
Oc1cccc2c(CC(O)c3c[nH]c4ccccc34)ccnc12 (configuration not stated) was read as TrxR1 substrate -7.8% and rTrxR1 inhibitor -18.2%.
`CCOC(=O)c1c(SCCN2CCCCC2)n(-c2ccccc2)c(=S)n(-c2ccccc2)c1=O` gave TrxR1 substrate -4.4%, rTrxR1 inhibitor 17.8µM* and IDH1 R132H inh 5.5%.
For CC(=O)N1CN(Cc2ccccn2)Cc2c1sc1c2CCCC1 the results were TrxR1 substrate -2.5%, rTrxR1 inhibitor 50.1µM*, GALK inhibitor -1.7%, IDH1 R132H inh 7.1%, PKM2 act 0.3% and Apoferritin bind -3.1%.
`O=[N+]([O-])c1ccc(/C=N/N=C/c2ccc([N+](=O)[O-])o2)o1` gave TrxR1 substrate 3.7%[57.1 µM], rTrxR1 inhibitor 2.51µM*, GALK inhibitor -0.2%, IDH1 R132H inh 1.5% and Apoferritin bind -7.4%.
O=C(Nc1ccc(S(=O)(=O)N2CCOCC2)cc1)c1ccc2c(c1)OCO2 was read as TrxR1 substrate -5.9%, rTrxR1 inhibitor -9.0%, GALK inhibitor -2.7%, IDH1 R132H inh -1.2%, PKM2 act 0.0% and Apoferritin bind -9.8%.
`Cc1ccc(Nc2nc3ccccc3c3nnc(C)n23)c(C)c1` gave TrxR1 substrate 3.8%, rTrxR1 inhibitor 33.9%, IDH1 R132H inh -8.3% and Apoferritin bind 3.1%.
Screening CCOc1cc(C(=O)NCCN2C(=O)S/C(=C\c3cccnc3)C2=O)cc(OCC)c1OCC returned TrxR1 substrate -5.4%, rTrxR1 inhibitor 13.2%, GALK inhibitor 1.1%, IDH1 R132H inh 1.1%, PKM2 act 17.8µM* and Apoferritin bind inconclusive.
For O=C(O)CCc1ccc(-c2cccs2)n1-c1ccc(C(=O)O)cc1 the results were TrxR1 substrate 5.7%, rTrxR1 inhibitor 70.8µM*, GALK inhibitor -0.2%, IDH1 R132H inh 11.4%, PKM2 act 1.6% and Apoferritin bind -2.2%.
